In PubChem BioAssay:
Inconclusive results are not listed. Calls of active or inactive are those of the source. Unless noted, cut-off not given; nearly all actives show AC50 up to about 26 µM.

Tests used:
[1] = viability loss in pontine glioma line – cell-based, SU-DIPG-XVII, MIPE5.0, CellTiter-Glo, qHTS, dose response (AID 1347060); conditions: CellTiter-Glo ATP luminescence;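 on AC50: cells exposed to compound for 48 hours before viability readout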
[2] = viability loss in pontine glioma line – cell-based, SU-DIPG-XIII, MIPE4.0, CellTiter-Glo, qHTS, dose response (AID 1347061; cut-off not given, nearly all actives have AC50 up to about 37 µM;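 further: cells exposed to compound for 48 hours before readout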); conditions: CellTiter-Glo ATP luminescence
[3] = viability loss in pontine glioma line – cell-based, JHH-DIPG-1, MIPE4.0, CellTiter-Glo, qHTS, dose response (AID 1347062; cut-off not given, nearly all actives have AC50 up to about 27 µM;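 on AC50: cells exposed to compound for two days before readout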); conditions: JHH-DIPG-1 viability, CellTiter-Glo ATP luminescence
[4] = viability loss in pontine glioma line – cell-based, SU-DIPG-IV, MIPE4.0, CellTiter-Glo, qHTS, dose response (AID 1347063; cut-off not given, nearly all actives have AC50 up to about 30 µM;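 further: compound exposure lasted 48 hours before the viability readout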); conditions: CellTiter-Glo ATP luminescence
[5] = viability loss in pontine glioma line – cell-based, SU-DIPG-XIII, MIPE5.0, CellTiter-Glo, qHTS, dose response (AID 1347064; cut-off not given, nearly all actives have AC50 up to about 23 µM;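 on AC50: cells exposed to compound for 48 hours before the viability read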); conditions: CellTiter-Glo ATP luminescence
[6] = viability loss in pontine glioma line – cell-based, SU-DIPG-XXV, MIPE5.0, CellTiter-Glo, qHTS, dose response (AID 1347065); conditions: CellTiter-Glo ATP luminescence;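 further: cells exposed to compound for 48 hours before ATP readout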
[7] = growth inhibition of DIPG cells – cell-based, MIPE4.0 library, CellTiter-Glo luminescence, qHTS (AID 1347066; cut-off not given, nearly all actives have AC50 up to about 30 µM;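 further: cells exposed to compound for 48 hours before readout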); conditions: SU-DIPG-VI viability, CellTiter-Glo ATP luminescence
[8] = JHH-DIPG-1 glioma cell viability, MIPE5.0 library, CellTiter-Glo luminescence, qHTS (AID 1347067); conditions: JHH-DIPG-1 glioma viability, CellTiter-Glo ATP luminescence;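 further: cells exposed to compound for 48 hours before readout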
[9] = growth inhibition of DIPG cells – cell-based, MIPE5.0 library, qHTS (AID 1347068; cut-off not given, nearly all actives have IC50 up to about 30 µM;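 on IC50: cells exposed to compound for 48 hours before viability readout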); conditions: SU-DIPG-XXV viability
[10] = viability loss with induced miR-34 in A549 – imaging, A549 dox-inducible miR-34, nuclei and caspase counts, primary screen (AID 1347080;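 active means compounds whose cell count with miR-34 switched on is under 0.7 times the count with it off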); conditions: A549 miR-34 inducible, Hoechst nuclei count, 48 h
[11] = MELAS cybrid and Rieske KO viability enhancers – cell-based, MELAS cybrids, Rieske KO mouse fibroblasts, CellTiter-Glo, primary screen (AID 1508586;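 active means mean z-score across replicates of 1.96 or higher in either the MELAS or the Rieske mutant cell line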;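 further: z relative to plate mean and SD of compound and empty wells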); conditions: low glucose
[12] = compounds altering circadian rhythm period length – cell-based, LOPAC library, luminescence reporter (AID 2774; call rule not given here;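 further: values are relative to mean of DMSO wells on each plate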); conditions: circadian reporter cells, at 7 µM, actives lie on both sides
[13] = system: Hepatitis C virus NS3 helicase; test: blockers of NS3h binding to ssDNA – biochemical, fluorescence polarization, LOPAC1280 library, primary screen (AID 687035; in the data active means inhibition above about 37%); conditions: Purified HCV NS3 helicase, Cy5-dT15 ssDNA binding fluorescence polarization; stronger effect = higher value; concentration not given here
[14] = compounds altering Cy5-DNA-NS3h complex signal – biochemical, LOPAC1280, artefact control for HCV NS3 helicase inhibitor project (AID 687037; call rule not given here); conditions: Cy5-DNA-NS3h complex fluorescence interference counterscreen
[15] = system: Aerobactin synthetase IucA (Klebsiella pneumoniae, hypervirulent); test: biochemical IucA inhibition screen of LOPAC library by absorbance (AID 1346212; call rule not given here;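 further: 100% = no compound wells and 0% = no enzyme wells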); conditions: IucA enzyme assay, absorbance (OD) readout; stronger effect = lower value;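 tested at 8 µM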
[16] = P. berghei load reduction in hepatocytes – cell-based, HepG2, luciferase luminescence, HepG2 viability, primary screen (AID 624349; in the data active means parasite load remaining mostly below about 12%, no sharp cut-off; inactive means mostly above about 10%;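 further: 100% = mean of DMSO negative control wells on the same plate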); conditions: P. berghei liver stage in HepG2, luciferase luminescence, concentration not given here; parasite load remaining: stronger effect = lower value; viability: measured here: HepG2 viability without parasites
[17] = stronger effect = lower value, cell number ratio, induced over uninduced
[18] = measured here: relative caspase fold change +Dox/-Dox
[19] = measured here: total cells with miR-34 induction, stronger effect = lower value
[20] = measured here: total cells without miR-34 induction
[21] = MELAS cybrid survival, CellTiter-Glo 48 h, stronger effect = higher value
[22] = Rieske KO mouse fibroblast survival, CellTiter-Glo 72 h

CCc1c(C(=O)C(N)=O)c2c(OCC(=O)O)cccc2n1Cc1ccccc1
0.396: z-score [11, 22]
1.11: fold change [10, 18]
inactive: outcome [1] | outcome [2] | outcome [3] | outcome [4] | outcome [5] | outcome [6] | outcome [7] | outcome [8] | outcome [9] | fold change [10, 17] 0.89 | z-score [11, 21] -0.413
7750: cell count [10, 19]
8710: cell count [10, 20]

COC(=O)[C@]12CCC(C)(C)C[C@H]1[C@H]1C(=O)C=C3[C@@]4(C)C=C(C#N)C(=O)C(C)(C)[C@@H]4CC[C@@]3(C)[C@]1(C)CC2
active: AC50 [1] 3.72 µM | AC50 [2] 2.64 µM | AC50 [3] 0.59 µM | AC50 [4] 0.469 µM | AC50 [5] 3.72 µM | AC50 [6] 2.09 µM | AC50 [7] 0.743 µM | AC50 [8] 0.833 µM | IC50 [9] 10.5 µM

N=c1c2c(-c3ccccc3)c(-c3ccccc3)n(Cc3ccccc3)c2ncn1C1CCC(O)CC1 (stereo not drawn)
inactive: outcome [2]
active: AC50 [1] 18.6 µM | AC50 [4] 8.33 µM | AC50 [5] 16.6 µM | AC50 [6] 20.9 µM | IC50 [9] 18.6 µM

C[Se]C[C@H](N)C(=O)O
inactive: period change [12] -0.13 h | inhibition [13] -5% | fluorescence ratio (interference) [14] 1 | remaining activity [15] 106%

COc1ccc2c(c1)/C(=C/c1cnc[nH]1)C(=O)N2
inactive: parasite load remaining [16] 16.5% | remaining activity [15] 119%
98.5%: viability [16]

N=C1NC(=O)N2CC12 (stereo not drawn)
active: AC50 [3] 2.09 µM
inactive: outcome [1] | outcome [2] | outcome [5] | outcome [6] | outcome [8] | outcome [9]

C/C(=C\c1csc(C)n1)[C@@H]1C[C@@H]2O[C@]2(C)CCC[C@H](C)[C@H](O)[C@@H](C)C(=O)C(C)(C)[C@@H](O)CC(=O)O1
active: AC50 [1] 0.00263 µM | AC50 [6] 0.00166 µM
inactive: outcome [2] | outcome [3] | outcome [4] | outcome [5] | outcome [7]

CSCC[C@@H](NC(=O)[C@@H](Cc1ccccc1)NC(=O)CNC(=O)CNC(=O)[C@@H](N)Cc1ccc(O)cc1)C(=O)O
inactive: outcome [1] | outcome [2] | outcome [3] | outcome [4] | outcome [5] | outcome [6] | outcome [8] | outcome [9]

Cc1ccccc1-n1c(Cn2ncc3c(N)ncnc32)nc2cccc(C)c2c1=O
8570: cell count [10, 19]
0.968: fold change [10, 18]
0.957: z-score [11, 22]
inactive: outcome [1] | outcome [2] | outcome [5] | outcome [6] | outcome [8] | outcome [9] | fold change [10, 17] 0.903 | z-score [11, 21] -0.332
9490: cell count [10, 20]

Clc1ccccc1C(c1ccccc1)(c1ccccc1)n1cccn1
active: AC50 [1] 23.5 µM | AC50 [6] 33.2 µM | AC50 [8] 23.5 µM
inactive: outcome [2] | outcome [7] | outcome [9]

COc1ccc2c(c1)[C@@]13CCCC[C@H]1[C@@H](C2)NCC3
inactive: period change [12] -0.085 h | inhibition [13] -5% | fluorescence ratio (interference) [14] 1 | remaining activity [15] 108%

C=CCN(C1=NCCN1)c1c(Cl)cccc1Cl
inactive: inhibition [13] -4% | fluorescence ratio (interference) [14] 1 | remaining activity [15] 95.7%

CCOP(=O)(OCC)C(C)NC(=O)N(CCCl)N=O (stereo not drawn)
inactive: outcome [1] | outcome [2] | outcome [3] | outcome [5] | outcome [6] | outcome [7] | outcome [8] | outcome [9]

CN[C@@H]1Cc2cccc3[nH]c(=O)n(c23)C1
inactive: outcome [1] | outcome [2] | outcome [3] | outcome [5] | outcome [6] | outcome [7] | outcome [8] | outcome [9]

O=C(Oc1ccc([N+](=O)[O-])cc1)N1CCN(Cc2cccc(Oc3ccccc3)c2)CC1
active: AC50 [2] 11.8 µM
inactive: outcome [1] | outcome [3] | outcome [5] | outcome [6] | outcome [7] | outcome [8]

O=C(O)c1cc[c]([Hg][Cl])cc1
active: remaining activity [15] -1.2%
inactive: period change [12] 0.155 h | inhibition [13] -5% | fluorescence ratio (interference) [14] 1

CC(C)[C@H]1C(=O)N[C@H](CO)Cc2c[nH]c3cccc(c23)N1C
inactive: outcome [1] | outcome [2] | outcome [7] | outcome [9]

COc1cc2cc(c1Cl)N(C)C(=O)C[C@H](OC(=O)C(C)C)[C@]1(C)O[C@@H]1[C@H](C)[C@@H]1C[C@@](O)(NC(=O)O1)[C@H](OC)/C=C/C=C(\C)C2
active: AC50 [5] 0.0332 µM | AC50 [6] 0.00662 µM | AC50 [8] 0.00742 µM
inactive: outcome [1] | outcome [2] | outcome [3] | outcome [4] | outcome [7]

CCCN(CCC)CCc1c[nH]c2ccc(C(N)=O)cc12
inactive: period change [12] 0.085 h | inhibition [13] 0% | fluorescence ratio (interference) [14] 1.1 | remaining activity [15] 109%

C/C=C(\C)C(=O)N[C@@H](c1ccccc1)[C@@H](O)C(=O)O[C@H]1C[C@@]2(O)[C@@H](OC(=O)c3ccccc3)[C@@H]3[C@]4(OC(C)=O)CO[C@@H]4C[C@H](O)[C@@]3(C)C(=O)[C@H](OC(C)=O)C(=C1C)C2(C)C
inactive: outcome [2] | outcome [3] | outcome [4] | outcome [7]
active: AC50 [1] 0.0132 µM | AC50 [6] 0.0235 µM

CC1(C)CC(O)CC(C)(C)N1O
7440: cell count [10, 19]
-0.223: z-score [11, 22]
7670: cell count [10, 20]
0.416: fold change [10, 18]
inactive: outcome [1] | outcome [2] | outcome [3] | outcome [4] | outcome [5] | outcome [6] | outcome [7] | outcome [8] | outcome [9] | fold change [10, 17] 0.97 | z-score [11, 21] -0.227
